The campaign covered roughly 2,100 compounds. About 590 (28%) were called active. Another 42% or so got no clear call; they are omitted. The call rests on the fitted dose curve; in most records, active means well fitted inhibition curve with a large enough effect; inconclusive means small, poorly fitted or top-dose-only effect; inactive means flat fitted curve, though single readings scatter. This is one part of the list.
biological target: DNA dC->dU-editing enzyme APOBEC-3F (Homo sapiens) (UniProt Q8IUX4); assay: qHTS for inhibitors of Vif-A3F interactions: Cherry picks; conditions: HeLa A3F-eYFP + Vif (tagged APOBEC3F with the HIV-1 protein that degrades it), eYFP fluorescence, 24 h; further: nearly all actives have a fitted effect of over 70% in size;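 on max response: % of control where 0% means no effect; active compounds raise eYFP fluorescence by blocking Vif-driven A3F loss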
Sequence (Q8IUX4 whole entry, looked up): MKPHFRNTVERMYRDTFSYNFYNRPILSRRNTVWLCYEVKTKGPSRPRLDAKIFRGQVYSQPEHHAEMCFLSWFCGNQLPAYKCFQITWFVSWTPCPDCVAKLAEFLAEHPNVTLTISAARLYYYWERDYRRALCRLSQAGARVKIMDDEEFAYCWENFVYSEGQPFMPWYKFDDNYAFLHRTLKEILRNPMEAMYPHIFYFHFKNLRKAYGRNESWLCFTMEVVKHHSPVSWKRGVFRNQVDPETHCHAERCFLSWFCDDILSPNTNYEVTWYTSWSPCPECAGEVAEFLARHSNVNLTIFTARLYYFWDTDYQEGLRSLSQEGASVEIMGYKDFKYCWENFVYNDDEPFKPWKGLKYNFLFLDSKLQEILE
Procedure, shortened: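 HeLa cells stably expressing A3F-eYFP plus Vif, cultured overnight, then exposed to compounds at several concentrations for 24 h at 37 deg C. Reduced Vif-driven degradation read as rising eYFP fluorescence (488 nm ex/500-530 nm em) by laser-scanning cytometry; MG132 as positive control.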
Potency means the concentration at half of the fitted maximal effect.

Structure (SMILES)	Potency	max response
CN1CCC(OC(=O)c2cc3cc(Cl)cc(Cl)c3oc2=O)CC1	–	3.05% (inactive)
COc1cc2nc(/C=C/c3ccc(N(C)C)cc3)sc2cc1SC	20.6 µM (active)	–
Nc1c(C(=O)c2ccccc2)sc2snc(SCC(=O)c3ccccc3)c12	17.7 µM (active)	–
Cc1cc(NC(=O)/C(C#N)=C\c2ccc(-c3ccc(SC(F)F)cc3)o2)n(-c2ccccc2)n1	9.2 µM (active)	–
c1ccc(-c2cnn3c(-c4ccccc4)c(-c4ccccc4)nc3n2)cc1	1.84 µM (active)	–
Fc1ccc(-c2cnn3c(-c4cccs4)ccnc23)cc1	4.98 µM (active)	–
CCNc1ccc(Br)cc(C(=O)/C=C/c2ccc3c(c2)OCO3)c1=O	18.4 µM (active)	–
CC(=O)n1cc(/C=N/NC(=O)c2sc(C)nc2C)c2ccccc21	–	-21.7% (inactive)
COc1ccc(N/C=C2\C(=O)CCc3c2oc2cc(Cl)c(O)c(Cl)c32)cc1	–	-28.6% (inactive)
O=[N+]([O-])c1ccc(N2CCN(Cc3ccccc3)CC2)c2c1no[n+]2[O-]	14 µM (active)	–
CC(=O)c1cc(NC(=O)c2ccc(C)cc2)c(=O)oc1/C=C/N(C)C	20.6 µM (active)	–
COc1cc(/C=C2/SC(=Nc3ccc(O)cc3)NC2=O)ccc1O	16.4 µM (active)	–
O=C(Cc1nc2ccccc2[nH]c1=O)c1ccc(Cl)cc1	18.4 µM (active)	–
CCCCN(CCCC)c1ccc(/C=C/c2ccnc3ccccc23)cc1	20.6 µM (active)	–
CC(=O)n1c2ccccc2c2nc3ccccc3nc21	11.6 µM (active)	–
CN(C)c1ccc(/C=C(/C#N)C(=O)Nc2nc3c(s2)CCN(Cc2ccccc2)C3)cc1	0.704 µM (active)	–
CC1(C)Cc2ccccc2C2CC(O)C(=O)N21 (configuration not stated)	–	-21.2% (inactive)
CCOC(=O)/C(=C/C1=CC(=C/N(C)C)/C(=O)O1)C(C)=O	–	-9.79% (inactive)
Cc1cc(C)n(S(=O)(=O)/C=C/c2ccccc2)n1	–	-7.92% (inactive)
O=C(Nc1ccc([N+](=O)[O-])cc1)C(Cc1ccccc1)N1C(=O)c2cccc3cccc(c23)C1=O (configuration not stated)	12.5 µM (active)	–
O=C(Nc1ccccc1-c1nc2ccccc2[nH]1)c1ccc(N2C(=O)CCC2=O)cc1	18.4 µM (active)	–
N#Cc1c(C(F)(F)F)cc(-c2cccs2)nc1SCC(=O)Nc1cccc(C(F)(F)F)c1	18.4 µM (active)	–
CCC(=O)Nc1ccccc1-c1nc2ccccc2n(C(C)C(=O)Nc2ccc(OC)cc2)c1=O (configuration not stated)	11.6 µM (active)	–

Structure (SMILES)	Potency	max response
O=C(c1ccccn1)C1CCCN(Cc2cn[nH]c2-c2cc3ccccc3o2)C1 (configuration not stated)	–	1.54% (inactive)
COc1ccc2o/c(=N/NC(=O)c3cccs3)c(C(N)=O)cc2c1	3.96 µM (active)	–
Cc1ccc2[nH]c(C(=O)NN=C3CCCCC3)c(-c3ccccc3)c2c1	–	0.516% (inactive)
Cc1cc(-c2nc(C)c(C(=O)NN)s2)no1	–	-13.4% (inactive)
Cc1cccc(C)c1Nc1nc2ccccc2nc1NS(=O)(=O)c1ccccc1	–	-12.4% (inactive)
CCSC1=NSC2=NC(=O)/C(=C\c3coc4ccccc4c3=O)C(=N)N12	18.4 µM (active)	–
CN1/C(=C\C=C(/C#N)C(=O)Nc2ccc(Cl)cc2)C(C)(C)c2ccccc21	3.14 µM (active)	–
CCc1nnc(NC(=O)CSc2nnc(-c3ccccc3O)n2-c2ccc(C)cc2C)s1	–	-23.9% (inactive)
CCn1c(CNC(=O)C23CC4CC(CC(C4)C2)C3)nnc1SCC(=O)Nc1ccc(OC)cc1	–	6.03% (inactive)
CC(=O)Nc1cccc(-c2ccnc3c2CC(C(=O)Nc2ccc(Cl)cc2)O3)c1 (configuration not stated)	–	-18.1% (inactive)
Cc1cc2nc3c(=O)n(C4CCCCC4)c(=O)[nH]c3nc2cc1N	16.4 µM (active)	–
N#CCSc1ccccc1NC(=O)CN1C(=O)C2CC=CCC2C1=O (configuration not stated)	14 µM (active)	–
Cc1cccc2cc(C#N)c(SCC(=O)N3CC(=O)Nc4ccccc43)nc12	4.44 µM (active)	–
CCOCCCNC(=O)/C(C#N)=C/c1ccc([N+](=O)[O-])o1	16.4 µM (active)	–
COc1ccc(-c2cnc3c(NC=O)cc(-c4cc(OC)c(OC)c(OC)c4)cn23)cc1OC	15.8 µM (active)	–
CCN(CC)c1ccc2cc(-c3nc(-c4cc(OC)c(OC)c(OC)c4)no3)c(=O)oc2c1	0.366 µM (active)	–
CCCCOc1ccc2c(c1)/C(=C(\C(Cl)=C(Cl)Cl)[N+](=O)[O-])N2	–	-18.3% (inactive)
S=c1[nH]cnc2sc(-c3ccccc3)cc12	–	-2.16% (inactive)
CC1CCN(c2ccc3c(c2)S(=O)(=O)c2cccc(C(=O)NCc4cccc(F)c4)c2C3=O)CC1	14 µM (active)	–
CN(C)c1ccc(/C=C/c2ccnc3c(Cl)ccc(Cl)c23)cc1	6.51 µM (active)	–
CCc1ccc2c(c1)NC(=O)C2(C)Cc1ccccc1Cl (configuration not stated)	–	-19.4% (inactive)
COc1cc(/C=N/Nc2cc(C)nc(NS(=O)(=O)c3ccccc3)n2)ccc1O	–	2.36% (inactive)
CCN(CC)c1ccc2cc(-c3nc4ccccc4n3C)c(=O)oc2c1	4.11 µM (active)	–

Structure (SMILES)	Potency	max response
Cc1ccc(NC(=O)C2CCN(S(=O)(=O)c3ccc(Cl)c(C(F)(F)F)c3)CC2)nc1	–	1.5% (inactive)
c1ccc2[nH]c(NN=C3CCCCCC3)nc2c1	–	2.02% (inactive)
Cc1cccc(OCCOc2ccccc2C=C(C#N)C#N)c1	–	-24.6% (inactive)
Cc1ccc(C(=O)NCCn2c(N)c(C#N)c3nc4ccccc4nc32)cc1	23.1 µM (active)	–
CN(C)c1ccc(/C=C/c2ccnc3ccc(I)cc23)cc1	8.2 µM (active)	–
CCNC(=S)N/N=C(\C)c1ccc(N2CCOCC2)cc1	–	-0.726% (inactive)
CCN(CC)c1ccc(/C=C/c2cccc[n+]2C)c(OC)c1	3.14 µM (active)	–
N#Cc1c(-c2ccccc2F)cc(C2CC2)nc1SCC(=O)c1cccs1	17.7 µM (active)	–
C/C(CCC(C)C)=N\NC(=S)NCc1ccccc1	–	-4.2% (inactive)
COc1cc(/C=C2\C(=N)N3N=C(S(C)(=O)=O)SC3=NC2=O)ccc1OC(=O)c1ccco1	–	3.53% (inactive)
COc1ccc(S(=O)(=O)N2CCN(C(=O)c3ccc([N+](=O)[O-])o3)CC2)cc1	–	-3.97% (inactive)
COc1ccc(OC)c2sc(NC(=O)CCS(=O)(=O)c3ccccc3)nc12	–	-17.2% (inactive)
C=CCN1C(=O)/C(=C\C=C2\N(C)c3ccccc3C2(C)C)SC1=S	0.461 µM (active)	–
CCN1CCc2c(sc(-n3cccc3)c2C(C)NC(=O)Nc2ccc(C(=O)OC)cc2)C1 (configuration not stated)	–	0.47% (inactive)
O=C(NC(=S)Nc1ccc(-c2ccccc2)cc1)c1ccccc1	–	1.35% (inactive)
Cc1ccc(NC(=O)c2ccc(NCc3ccco3)c([N+](=O)[O-])c2)cc1Cl	16.4 µM (active)	–
OCCCn1c(C2CCCN2c2nc(-c3ccc(Cl)cc3)cs2)nc2cc(Cl)c(Cl)cc21 (configuration not stated)	–	-3.45% (inactive)
CN(C)c1ccc(/C=C/c2cc(N(C)C)nc3ccccc23)cc1	9.2 µM (active)	–
Cc1ccc2nc(C)c(C(=O)NN=C3CCCCCC3)n2c1	–	-15.2% (inactive)
Cc1ccc2nc(/C(C#N)=C/c3ccc(-c4ccc(C(=O)OC(C)C)cc4)o3)[nH]c2c1	2.06 µM (active)	–
CN(C)c1ccc(/C=C/c2ccnc3ccccc23)c(N)c1	7.31 µM (active)	–
CC1(C)COC(Cn2c3ccccc3c3ccccc32)O1 (configuration not stated)	–	-25.3% (inactive)
Cc1ccc2oc(/N=C(\N)NC(=O)C(C)(C)C)nc2c1	–	-3.74% (inactive)

Structure (SMILES)	Potency	max response
O=C(OC12CC3CC(CC(C3)C1)C2)c1ccc(NCc2cc(O)ccc2O)cc1	–	-13.8% (inactive)
CS(=O)(=O)Nc1ccc(C2=NN(S(=O)(=O)c3ccccc3)C(c3cccs3)C2)cc1 (configuration not stated)	–	-22.9% (inactive)
CCN(CC)c1ccc2cc(-c3nc(-c4cccs4)no3)c(=O)oc2c1	2.06 µM (active)	–
CCOC(=O)C1=C(C)N=c2sc(=Cc3cc(Cl)c(OCC(=O)O)c(Cl)c3)c(=O)n2C1c1cccc(OC)c1 (configuration not stated)	19.8 µM (active)	–
NC(=S)N/N=C\c1ccc(-c2cccc(Cl)c2Cl)o1	–	-18.7% (inactive)
Cc1ccc(C(=O)Nc2sc(Cc3ccc4c(c3)OCO4)c(C)c2C(N)=O)cc1	6.51 µM (active)	–
Cc1nc(-c2ccc(Cl)cc2)sc1C(=O)NN	–	-25% (inactive)
N#C/C(=C/c1ccc(-c2ccc([N+](=O)[O-])cc2)o1)C(=O)Nc1nc(-c2cccs2)cs1	–	-8.39% (inactive)
Cc1cc(C)cc(NC(=O)/C=C/c2ccc([N+](=O)[O-])s2)c1	10.3 µM (active)	–
O=c1oc2cc(O)ccc2cc1-c1nc(-c2ccc(Cl)c(Cl)c2)cs1	0.651 µM (active)	–
CCN(CC)c1nc(C=Cc2ccc(N(C)C)cc2)c2nccnc2n1	1.84 µM (active)	–
Cc1nc2cc(NC(=O)CSc3nc4c(C)cccc4cc3C#N)ccc2s1	11.6 µM (active)	–
COc1ccc(-c2cc(-c3nnc(COC(=O)c4ccncc4)o3)c3ccccc3n2)cc1OC	–	2.21% (inactive)
O=C1/C(=C/c2c[nH]c3ccccc23)CCC/C1=C\c1c[nH]c2ccccc12	16.4 µM (active)	–
CC(=O)c1c(C)[nH]c(C(=O)Nc2ccc(Cl)cc2F)c1C	–	-17.7% (inactive)
CN1C(=O)/C(=C\c2ccc(N(C)C)cc2)OC1=S	7.9 µM (active)	–
CCCc1nc2c(C)cc(Br)cn2c1Cc1ccccc1	–	-22.2% (inactive)
Cc1ccc(-c2ccc(/C=N/NC(N)=S)o2)cc1	–	-8.18% (inactive)
O=[N+]([O-])c1cc(-c2nc(-c3ccccc3)no2)ccc1NCc1ccco1	8.2 µM (active)	–
CCCCCCc1cc2cc(-c3nnc(-c4ccccc4)o3)c(=O)oc2cc1O	3.96 µM (active)	–
COc1cccc(Nc2nc(Nc3ccc(Cl)c(C(=O)O)c3)nc(C)c2[N+](=O)[O-])c1	–	-16.3% (inactive)
Cc1ccc(N2C(=O)[C@@H]3[C@H](C2=O)[C@H]2C=C(C(=O)c4ccccc4)C=CN2[C@@H]3C(=O)c2ccc(Cl)cc2)cc1	–	-5.61% (inactive)
CCOC(=O)c1c(CC(C)C)csc1/N=C/C1C(=O)CCCC1=O	–	-3.21% (inactive)
